The OligoGym collection

These sequences were tested against SLC25A3 (assay: pooled miR-30 sensor sort-seq; sequence = guide strand). Details: shRNA.
Note: reference of the scale not given here.

Sequence | sensor-assay potency score (higher = more potent)
TTGAGGACCAGAGAAGCACTGC | 0.0253
TACAAATGTTACAACCAGCTGC | 0.505
TTAAGTGTAACTGAGAATCCGT | 0.392
TTGCACAAAAGACTCCAGCTAT | 0.0495

These sequences were tested against SLC25A41 in the same assay as above. Details: shRNA.

Sequence | sensor-assay potency score (higher = more potent)
TCCTGTGTCCAGTACCTGCTGT | -0.625
TGCATGTACACCTTGGCTCTGT | -0.291
TACACCACATAGCTGATGCCAC | -0.548
TTGCACTGCTCGAATACGGAGA | -0.376
ATACTCAGGAGCAATCTTGAGC | -0.858
TAGACAGCCAGGTCGGTGCAGG | -0.911
TTGGTGAAGTTCGTCTTGGAGG | -1.22
TTCAAGGTTGTTGTCATGCATG | -1.11
TAGACCTGCATGTACACCTTGG | -0.353
TATTCCACAGAAGTAATTCTTG | -0.218
TCTCGCTGCAAGATCTGCCTGG | -0.421
TAGAGCAAGTGTTCTGAGGTTC | 0.286
